In the library only some 19% were active in any assay of this set; here they are far more common.
HepG2 tox = counter-screen for TGF-b inhibitors: cytotoxicity in HepG2 cells; HepG2 CAGA-GFP viability, ATP luminescence, 18 h; Potency, µM (series often up to 46.1 µM), for inactives: top-dose activity change, negative = cytotoxicity, usual class: cytotoxic; 410,000 compounds, 0.76% hits; AID 588856; also: potency is read from the fitted curve at half-maximal effect
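CellTiter-Glo luminescence gave cytotoxicity after 18 hours at 37 degrees C. The cells were HepG2 CAGA-GFP in 1% FBS DMEM, stimulated with 500 pg/mL TGF-beta after compound addition. %Activity was normalised to no-cell wells (complete cell-killing) and DMSO (no toxicity), and curves were fitted and classified.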
S-ASM inh = blocks human secretory acid sphingomyelinase; P17405; placental ASM, HMU-PC fluorogenic substrate, 60 min; Potency, µM (series often up to 57.5 µM), without a hit: at the top dose activity change, negative = inhibition, usual class: inhibitors; 340,000 compounds, 0.006% hits; also: potency is read from the fitted curve at half-maximal effect
Target sequence (P17405 47-631 limits assumed): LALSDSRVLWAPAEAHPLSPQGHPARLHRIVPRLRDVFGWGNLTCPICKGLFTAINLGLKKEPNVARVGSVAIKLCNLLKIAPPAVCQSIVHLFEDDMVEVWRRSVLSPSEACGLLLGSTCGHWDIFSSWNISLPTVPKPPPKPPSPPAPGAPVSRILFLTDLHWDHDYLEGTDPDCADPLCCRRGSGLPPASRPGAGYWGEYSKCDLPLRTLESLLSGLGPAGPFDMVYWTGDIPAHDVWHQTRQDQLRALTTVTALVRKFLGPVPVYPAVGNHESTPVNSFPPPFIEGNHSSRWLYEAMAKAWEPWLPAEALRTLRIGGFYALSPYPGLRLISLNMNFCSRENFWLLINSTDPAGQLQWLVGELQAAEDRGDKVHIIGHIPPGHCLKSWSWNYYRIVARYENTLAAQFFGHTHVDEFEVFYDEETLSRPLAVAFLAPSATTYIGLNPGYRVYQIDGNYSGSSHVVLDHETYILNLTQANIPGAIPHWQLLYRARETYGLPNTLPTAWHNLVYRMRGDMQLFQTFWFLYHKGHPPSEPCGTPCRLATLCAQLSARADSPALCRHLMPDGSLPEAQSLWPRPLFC
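Steps: dispense placental human ASM, pin compound, wait 10 min at room temperature, add HMU-PC0 substrate at 9 uM final, incubate 60 min at 37 °C, add stop solution raising pH to 10, read fluorescence.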
IL1B secr inh = blocks inflammasome-driven IL-1 beta release | THP-1 LPS/ATP IL-1B secretion, AlphaLISA, 16 h; stronger effect = lower value | activity change, % at 57.5 µM | 360,000 compounds, 4.7% hits | AID 743279; in the data active = activity change below about -50%; inconclusive = mostly about -30% to -49%; also: % is scaled to controls: 0 for no effect and ±100 for the full control effect
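Secreted IL-1B measured by AlphaLISA bead assay after 16 h compound exposure of THP-1 cells; compounds (final up to 57.5 uM) added 1 h before LPS (250 ng/mL) and ATP (1.25 mM) stimulation; lower signal means less secretion.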
TDP1 cell noCPT = qHTS for Inhibitors of human tyrosyl-DNA phosphodiesterase 1 (TDP1): qHTS in cells in absence of CPT; DT40 Tdp1-/- hTDP1 cells, no CPT, ATP luminescence, 48 h; Potency, µM (top dose mostly 46.2 µM), for inactives: at the top dose activity change, negative = growth inhibition, most hits filed as inhibitors; 420,000 compounds, 15% hits; AID 686978, 2013; also: potency is read from the fitted curve at half-maximal effect; % is scaled to controls: 0 for no effect and ±100 for the full control effect; nearly all actives have a fitted effect of over 55% in size
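No-CPT arm: Tdp1-/-;hTDP1 DT40 cells (400/well) plus compounds, incubated ≥48 hr at 37 °C. Readout CellTiter-Glo luminescence.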
TDP1 cell CPT = growth inhibition of DT40 Tdp1-/-;hTDP1 cells with camptothecin (screen for TDP1 inhibitors); chicken DT40 Tdp1-/-;hTDP1 cells + 20 nM CPT, ATP luminescence, 48 h; Potency, µM (titrated, usually from 46.2 µM), for the others: top-dose activity change, negative = growth inhibition, hits mostly inhibitors; 420,000 compounds, 12% hits; also: potency is read from the fitted curve at half-maximal effect; % is scaled to controls: 0 for no effect and ±100 for the full control effect; nearly all actives have a fitted effect of over 55% in size
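Chicken DT40 Tdp1-/- cells complemented with human TDP1, 400 cells/well, exposed to compounds plus 20 nM camptothecin for at least 48 h at 37 C; viability read as ATP content by CellTiter-Glo luminescence.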
TGFb inhibitor = inhibitors of TGF-b signaling; HepG2 CAGA-GFP TGF-b/SMAD3 reporter, GFP fluorescence, 18 h; TGF-beta stimulated, 500 pg/mL final; Potency, µM (titrated, usually from 46.1 µM), inactives show at the top dose activity, negative = inhibition, most hits filed as inhibitors; 410,000 compounds, 1.2% hits; AID 588855; also: potency is read from the fitted curve at half-maximal effect; % is scaled to controls: 0 for no effect and ±100 for the full control effect; nearly all actives have a fitted effect of over 65% in size
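Using HEPG2 CAGA-GFP reporter cells at 1000 cells/well, we pinned test compounds, stimulated with recombinant TGF-beta (500 pg/mL final) and measured total well GFP after 18 h.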
* = called active by the depositor; i = inactive; ? = inconclusive; · = not tested or not shown; [ ] = remark or other dose. Unless noted, calls follow the shape of the dose curve; as a rule, active = well fitted curve in the direction sought with a large enough effect; inconclusive = small, poorly fitted or top-dose-only effect, or another doubt; inactive = no such curve, though single readings can be large; an effect the other way counts as inactive or inconclusive.

SMILES	HepG2 tox	S-ASM inh	IL1B secr inh	TDP1 cell noCPT	TDP1 cell CPT	TGFb inhibitor
CC1(C)C(=O)OC(c2cc(Br)ccc2O)C(C)(C)C1=O (centres undefined)	-29%	-2%	-15	21µM*	?	0%
Cc1cccc2sc(NNC(=O)c3cc(=O)c4ccccc4o3)nc12	-53%	-6%	24	?	?	?
c1ccc(CSc2ncnc3c2ncn3C2CCCCO2)cc1 (centres undefined)	-16%	-2%	-50*	?	-25%	-17%
COc1ccc(N2CCN(Cc3cc4c(cc3Br)OCCO4)CC2)cc1	-42%	-1%	-68*	?	?	0%
COc1ccc(C(O)Cn2ccsc2=NC(C)=O)cc1 (centres undefined)	5%	22%[11.5 µM]	26	?	23µM*	9%
Cc1ccc(S(=O)(=O)N2CCC(=O)N([C@H](CO)Cc3ccccc3)CC2)cc1	·	·	18	-24%	-19%	·
O=C(COC(=O)c1ccc(S(=O)(=O)N2CCCC2)cc1)Nc1cccc(Cl)c1	-13%	0%	-9	8%	0%	-6%
Cc1nc(N2CCN(C(=O)c3cnccn3)CC2)c2c3c(sc2n1)CC(C(C)(C)C)CC3 (centres undefined)	-3%	6%	13	-26%	0%	-6%
O=c1cc(N2CCCCC2)c(-c2ccccc2)nn1Cc1ccccc1	3%	-4%	-99*	?	?	?
CCOc1cc2c(cc1O)CCC1C2CCC2(C)C(O)CCC12 (centres undefined)	-8%	-2%	10	0.21µM*	0.26µM*	?
CC(Sc1nnc(CNC(=O)c2ccco2)n1C)C(=O)Nc1nccs1 (centres undefined)	-2%	4%	26	7%	12%	2%
CC1CCN(c2ccc(C(=O)Nc3ccc4c(c3)OCO4)cc2[N+](=O)[O-])CC1	7%	-9%	-141*	9.2µM*	10µM*	-12%
CCC1CCCCN1C(=O)CSc1nc(-c2ccc(OC)c(OC)c2)cc(C(F)(F)F)n1 (centres undefined)	-6%	·	·	23µM*	?	-10%
O=C(COc1ncnc2ccccc12)Nc1ccc(Cl)c(S(=O)(=O)N2CCOCC2)c1	19%	2%	25	-27%	-3%	2%
CCC1CN(C(=O)Nc2cc(Cl)ccc2C(=O)OC)c2ccccc2S1 (centres undefined)	-1%	·	·	?	?	2%
Cc1ccccc1OCC(=O)N/N=C/c1cccc2cccnc12	-8%	-9%	i	21µM*	?	?
C[C@]12c3[nH]c4ccc(Cl)cc4c3CCN1C(=O)[C@@H](CC(=O)NCCC1=CCCCC1)C[C@@H]2C(=O)N1CCCCC1	-2%	-3%	-9	-22%	-28%	5%
CC(CNC(=O)c1csc2c1CCCCC2)c1ccccc1 (centres undefined)	-50%	·	·	16µM*	21µM*	?
Cc1ccc(-c2csc3nnc(SCC(=O)Nc4nsc(-c5ccccc5)n4)n23)cc1	-27%	-12%	-23	23µM*	21µM*	-22%
COc1cccc(CN(C)C[C@@H]2OCc3cnnn3CCCC(=O)N([C@@H](C)CO)C[C@H]2C)c1	-10%	·	-14	-21%	2%	-4%
Cc1ccccc1OCC(O)Cn1c(NCc2ccco2)nc2c1c(=O)n(C)c(=O)n2C (centres undefined)	-7%	-6%	19	10µM*	12µM*	?
O=C(/C=C/c1cccc(F)c1)NC1CCN(Cc2ccccc2)CC1	-20%	-2%	-13	?	-13%	?
Cc1ccc(S(=O)(=O)c2nc(S(C)(=O)=O)sc2N2CC(C)OC(C)C2)cc1 (centres undefined)	35%	0%	?	?	?	2%
